Bioassay records: PubChem BioAssay, National Center for Advancing Translational Sciences (NCATS)
This is a sample that favours compounds with a hit; in the whole collection about 4.1% have one here.
FMDV antiviral: High Throughput Screening for Foot and Mouth Disease Virus Antivirals; FMDV antiviral cell-based qHTS; Potency, µM (top dose mostly 57.9 µM), for inactives: at the top dose activity change, negative = inhibition, actives largely listed as inhibitors; hit rate 1.2% among 410,000; AID 1159524, 2015; calls by dose curve; tested in HEK293T cells; also: read-out not given here; nearly all actives have a fitted effect of over 45% in size
Sm TGR inh: qHTS Assay for the Inhibitors of Schistosoma Mansoni Peroxiredoxins; Schistosoma mansoni thioredoxin glutathione reductase (TGR), Q962Y6; purified TGR, DTNB reduction, TNB absorbance 405 nm; Potency, µM (highest dose often 114 µM), without a hit: at the top dose activity change, negative = inhibition, hits mostly inhibitors; hit rate 3% among 360,000; also: nearly all actives have a fitted effect of over 60% in size
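Kinetic colorimetric format: TGR-catalysed, NADPH-driven DTNB reduction monitored via TNB absorbance. Enzyme dispensed at 20 nM; compound exposure 15 min at room temperature before reaction start.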
AmpC detergent: qHTS Inhibitors of AmpC Beta-Lactamase (assay with detergent). P00811. AmpC hydrolysis of nitrocefin, absorbance 480 nm, 0.01% Triton. Potency, µM (doses to about 114 µM), for the others: at the highest dose activity change, negative = inhibition, most hits filed as inhibitors. hit rate 0.041% among 370,000. AID 485294, 2010;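 also: 0% = no-compound wells and -100% = no-enzyme wells; nearly all actives have a fitted effect of over 25% in size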
Target sequence (P00811 whole entry, looked up): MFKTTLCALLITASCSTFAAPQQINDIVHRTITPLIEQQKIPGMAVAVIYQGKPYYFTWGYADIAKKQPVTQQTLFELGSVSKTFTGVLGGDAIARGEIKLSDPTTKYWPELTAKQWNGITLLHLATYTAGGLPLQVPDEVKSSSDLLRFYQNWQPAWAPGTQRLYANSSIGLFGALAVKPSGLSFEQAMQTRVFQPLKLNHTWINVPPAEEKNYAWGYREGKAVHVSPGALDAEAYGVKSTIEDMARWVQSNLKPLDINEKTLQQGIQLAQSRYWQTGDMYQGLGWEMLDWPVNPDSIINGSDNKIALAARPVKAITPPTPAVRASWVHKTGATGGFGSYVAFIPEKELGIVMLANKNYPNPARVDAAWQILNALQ
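20 mM phosphate pH 7.0 + 0.01% (detergent screen) or 0.0001% Triton X-100; 5.3 nM AmpC reagent; cpd preinc 15 min RT; nitrocefin (800 uM stock) to start; A480 q20 s × 4 min; Activity was normalised to no-enzyme and no-compound control wells.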
AmpC no deterg: qHTS Inhibitors of AmpC Beta-Lactamase (assay without detergent); AmpC nitrocefin hydrolysis, absorbance 480 nm, 0.0001% Triton; Potency, µM (doses to about 57.1 µM), without a hit: at the highest dose activity change, negative = inhibition, hits mostly inhibitors; hit rate 0.52% among 330,000;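 also: plate controls were no compound for no effect and no enzyme for full effect; nearly all actives have a fitted effect of over 20% in size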
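AmpC (5.3 nM in the dispensed reagent) in 20 mM phosphate pH 7.0 with 0.01% (detergent screen) or 0.0001% Triton X-100 was preincubated with compounds for 15 min at room temperature. Nitrocefin was then added from an 800 uM solution, and hydrolysis was followed at 480 nm.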
AMA1 RON2 block: qHTS for Inhibitors of AMA1-RON; Towards Development of Antimalarial Drug Lead: Primary Screen. Potency, µM (titrated, usually from 58.2 µM), inactives show at the highest dose activity change, negative = inhibition, usual class: inhibitors. hit rate 0.2% among 360,000. AID 720542, 2013. Plasmodium falciparum AMA1 (3D7) - RON2 peptide interaction. AlphaScreen AMA1-biotinylated RON2 peptide binding;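 also: 0% = vehicle wells and -100% = peptide control; nearly all actives have a fitted effect of over 45% in size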
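AMA1 (3D7) with his tag at 25 nM final met compounds first, then biotinylated RON2 peptide at 25 nM; detection used donor plus acceptor beads, 10 µg/mL apiece, read by AlphaScreen after 30 min at room temperature.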
Starred values were filed as active, the others as inactive; ? = inconclusive; . = not tested or not shown; [ ] = dose if it differs, or a comment. Unless noted, calls follow the shape of the dose curve; as a rule, active = well fitted curve in the direction sought with a large enough effect; inconclusive = small, poorly fitted or top-dose-only effect, or another doubt; inactive = no such curve, though single readings can be large; an effect the other way counts as inactive or inconclusive. Unless noted, % is scaled to controls: 0 for no effect and ±100 for the full control effect; potency is read from the fitted curve at half-maximal effect.

SMILES | FMDV antiviral | Sm TGR inh | AmpC detergent | AmpC no deterg | AMA1 RON2 block
O=C1C2C3C=CC(CO)(O3)C2C(=O)N1c1ccccc1-c1ccccc1 (stereo not drawn) | . | 0.32µM* | ? | -26% | -2%
Cc1ccc2c(c1)C(CCN)C(=O)N2Cc1ccccc1 (stereo not drawn) | 1% | -11% | -3% | 26% | -9%
O=C(COc1ccccc1)Nc1nnc(-c2ccc3c(c2)CCCC3)o1 | 28% | -2% | ? | 10µM* | 121%
Cc1cc2nc(-c3ccc(SCC(=O)N4CCN(C(=O)c5ccco5)CC4)nc3)[nH]c2cc1C | 5% | 10µM* | 9% | 87% | 9%
CCCCC(=O)NC(c1ccc([N+](=O)[O-])cc1)c1c(O)ccc2ccccc12 (stereo not drawn) | 20µM* | -13% | ? | ? | -28%
COc1ccccc1Cn1c(=S)[nH]c2cc(C(=O)NCC3CCCO3)ccc2c1=O (stereo not drawn) | 25µM* | 7% | 2% | -7% | 50%
COc1ccc(-c2nnc(SCC(=O)Nc3cccc(F)c3)s2)cc1 | 29% | 1% | 0% | . | .
CCOC(=O)c1sc(S(C)(=O)=O)c2c1CCc1conc1-2 | 31% | 13µM* | 0% | -11% | 4%
O=C(O)CCN1C(=O)C(=C2CCCCCC2)SC1=S | -7% | ? | -19% | -25% | 38%
COc1ccc(OC)c(N2Cc3cc(C)c(C)cc3C2)c1 | 0% | 45µM* | 3% | -2% | -9%
COc1cccc(S(=O)(=O)NCc2ccc(C(=O)NCc3ccco3)cc2)c1 | 0% | 28µM* | ? | -27% | 0%
Cc1ccc(NC(=O)c2cccn2-c2nnc(N3CCCCC3)s2)cc1Cl | 11% | 0% | 0% | . | .
NS(=O)(=O)c1ccc(CCNC(=O)c2nc(SCc3ccccc3F)ncc2Cl)cc1 | -23% | 0% | 1% | . | .
O=C(O)CC1S/C(=N/N=C/c2ccccn2)NC1=O (stereo not drawn) | 7% | 33% | 2% | -4% | -19%
O=C(/C=C/c1ccco1)OCc1nnc(-c2ccccc2)o1 | 17% | 14µM* | -3% | -45% | -1%
O=C(NNC(=O)c1ccccc1-c1ccccc1C(=O)O)c1ccccc1 | -4% | 5% | 1% | -2% | 13%
CC(=O)CCS(=O)(=O)c1ccc(Oc2ccc(S(=O)(=O)CCC(C)=O)cc2)cc1 | ? | 10µM* | 0% | 1% | 4%
C/C(=N/NS(=O)(=O)c1ccc(Cl)cc1)c1ccncc1 | 8% | 28µM* | ? | -21% | -8%
NCc1ccccc1 | -18% | 0% | -14% | -14% | 3%
CCc1cc(C(=O)NCC2Cc3cccc(-c4ccc(C(=O)OC)cn4)c3O2)no1 (stereo not drawn) | -5% | . | . | . | .
COc1cccc(N2CCN(c3ccc4nnc(CCC(=O)O)n4n3)CC2)c1 | -19% | 0% | 2% | . | .
COc1ccc(NC(=O)Cn2c(=O)n(Cc3ccccc3)c(=O)c3sc4ccccc4c32)cc1 | -12% | -1% | -1% | . | .
CCOc1ccc(NC(=O)c2sc3nc4n(c(=O)c3c2C)CCCC4)cc1 | -17% | 32µM* | 3% | . | .
O=C(C#Cc1ccccc1)c1ccc([N+](=O)[O-])cc1 | 22µM* | 0.32µM* | ? | -17% | -24%
O=C(c1ccncc1)N1CCC2(CCN(Cc3nccs3)CC2)CC1 | 0% | . | . | . | .
SMILES | FMDV antiviral | Sm TGR inh | AmpC detergent | AmpC no deterg | AMA1 RON2 block
O=S(=O)(Nn1c(O)c(C=C2N=c3ccccc3=N2)sc1=S)c1ccccc1 | -8% | 11µM* | 10% | -48% | 12%
Fc1ccc(Nc2nc(-c3ccoc3)nc3ccccc23)cc1 | -21% | . | . | . | .
O=C(Cn1c(=O)n(-c2ccccc2)c(=O)c2ccc(C(=O)NCc3ccc4c(c3)OCO4)cc21)Nc1ccc(F)c(Cl)c1 | 75% | 3% | 2% | . | .
CCOC(=O)NC1(Nc2ccc(Cl)cn2)Oc2ccccc2O1 | . | 7.1µM* | ? | -21% | .
CC(=O)O[C@H]1CCC2C3CC[C@H]4[C@@H](O)[C@H](O)CC[C@]4(C)C3CC[C@@]21C (stereo partly drawn) | -17% | . | . | . | 1%
Cn1c(C(=O)Nc2ccc(OC(F)(F)F)cc2)cc2c(=O)n3ccccc3nc21 | 2% | -8% | 8% | . | .
COc1ccc(C2CC(=O)c3cc(-c4nc(-c5ccc(C)cc5)cs4)c(=O)[nH]c3C2)cc1 (stereo not drawn) | -8% | -35% | 19% | . | .
O=C(Oc1cccc(Nc2ncnc3ccccc23)c1)c1ccccc1Cl | 18µM* | -2% | 9% | -27% | -7%
O=C(O)CCCNC(=O)/C=C/c1ccco1 | -9% | 4.5µM* | -6% | -14% | 9%
CCc1nn(CC(=O)Nc2c(C)cc(C)cc2C)c(=O)c2cc3sccc3n12 | -2% | 0% | 1% | . | .
CC(C)(C)c1ccc(CC(=O)N2CCC2(C)C(=O)Nc2cnc3ccccc3c2)cc1 (stereo not drawn) | 20µM* | . | . | . | -11%
Cc1cc2c(cc3c(SCC(=O)Nc4cccc(Cl)c4C)nnc(C)n32)o1 | 21% | -8% | -8% | . | .
Cc1ccc(NC(=O)COC(=O)c2ccccc2Nc2ccccc2)cc1 | -16% | -2% | -2% | 25µM* | 14%
c1ccc(C(CN2CCOCC2)c2ccccc2)cc1 | 4% | -2% | -17% | 10% | -12%
CC(C)c1ccc(S(=O)(=O)N2CCN(CC(=O)Nc3ccccc3C(F)(F)F)CC2)cc1 | -24% | 10% | 3% | . | .
Cc1ccc(F)cc1CNC(=O)c1cc(COc2ccc3ncccc3c2)on1 | 25µM* | -1% | 8% | -19% | -9%
CCOc1ccc(-c2cc(OC(=O)c3ccc(OC)cc3)c3c(C)oc(C)c3c(=O)c2)cc1 | -1% | ? | 9% | . | .
CN(C(=O)Cn1cc(S(=O)(=O)N2CCN(c3ccccc3F)CC2)c2ccccc2c1=O)c1ccc(Cl)cc1 | -6% | 9% | 15% | . | .
CCCCNc1c(-c2cccc(-c3ccc(OC)cc3)c2)nc2cc(C)ccn12 | 25µM* | . | . | 1% | 0%
COc1cccc(NC(=O)c2oc3ccccc3c2NC(=O)C23CC4CC(CC(C4)C2)C3)c1 | 8% | -2% | 4% | . | .
Cc1c(NN=C(C#N)C#N)c(=O)n(-c2ccccc2)n1C | 14µM* | 22µM* | 2% | 4% | 47%
CCOC(=O)C1CCN(S(=O)(=O)c2c(Cl)ccc3nonc23)CC1 | . | 0.89µM* | 16% | 0% | .
